# Only a selection was taken, and hits are over-represented in it overall.
# HIV RNase H inh-1 – inhibitors of HIV-1 reverse transcriptase RNase H; P04585; RT-RNase H RNA/DNA duplex cleavage, fluorescence; inhibition, % at 10 µM; 1.9% of 65,000 active; AID 565; in the data active means inhibition above about 50%
# HIV RNase H inh-2 – confirmation of HIV-1 reverse transcriptase RNase H inhibitors; shares compounds with HIV RNase H inh-1; Recombinant RT RNase H, fluorescent RNA/DNA duplex cleavage; 39% of 1,000 active; inhibition, % at 10 µM; in the data active means inhibition above about 48%
# * = called active by the depositor; ? = inconclusive.
SMILES,HIV RNase H inh-1,others
OCc1nn2c(c1Br)NC(c1ccccc1)CC2C(F)(F)F (stereo not given),-8.1,
Cn1c(C(=O)N2CCCc3ccccc32)cc2sccc21,-17.4,
O=C(NCc1ccco1)c1ccc2c(c1)C(=O)N(Cc1ccccc1)C2=O,0.5,
O=C(c1cccnc1Nc1ccc2c(c1)CCC2)N1CCOCC1,83.8*,HIV RNase H inh-2=9.4
CC(C)(C)c1cc(C(=O)NCc2ccccc2)ccn1,-3.6,
Cc1ccc(S(=O)(=O)Nc2nc3ccc(S(=O)(=O)N4CCCC4)cc3s2)cc1,8.9,
CCOC(=O)N1CCN(c2c(F)cc3[nH]c(=S)[nH]c3c2Br)CC1,47.8,
CCOc1ccccc1-n1c(SCC(=O)NC2CCCC2)nnc1-c1ccoc1C,-6.5,
COC(=O)c1c(-c2ccccc2)csc1NC(=O)c1ccco1,0.7,
Cc1onc(COc2ccccc2O)c1Br,-18.4,
O=C(c1ccccc1OCc1ccccc1Br)N1CCN(c2ncccn2)CC1,-17.6,
COc1cc(/C=C/C(=O)CC(=O)/C=C/c2ccc(O)c(OC)c2)ccc1O,82.8*,HIV RNase H inh-2=56.9*
Cc1cc(C(=O)CSc2nnnn2-c2ccccc2)c(C)n1CC1CCCO1 (stereo not given),8.9,
CC1Oc2ccccc2N(Cc2ccccc2Cl)C1=O (stereo not given),-26.0,
Cn1cnnc1SCC(=O)c1cc2ccccc2oc1=O,15.3,
COc1ccc(CCNC(=O)c2c(O)c3c([nH]c2=O)CCCC3)cc1OC,-4.0,
Cc1c(NC(=O)Cn2cnc3c(=O)n(C)c(=O)n(C)c32)cccc1-c1nc2ccccc2o1,2.0,
Cc1cc(C)c(S(=O)(=O)N2CCCCC2)c(C)c1-n1ncnn1,-15.9,
Cc1ccnc(NC(=O)COC(=O)C2COc3ccccc3O2)n1 (stereo not given),6.0,
CCOC(=O)C1=C(C)NC(SCC(=O)OC)=C(C#N)C1c1ccc(C(=O)OC)cc1 (stereo not given),80.4*,HIV RNase H inh-2=36.8
C=CCn1c(N)c(C(=O)NCCC2=CCCCC2)sc1=S,81.2*,HIV RNase H inh-2=87.0*
N#Cc1nc(-c2cccs2)oc1NCc1ccccc1Cl,-11.0,
CCN1C=C(Cc2cccs2)C2=C(C1)C(c1cccs1)C(C#N)=C(N)O2 (stereo not given),1.9,
CCOC(=O)c1c(-c2cccs2)csc1NC(=O)CN1CCOCC1,-21.8,
CSC1=C(C#N)C(c2ccc(C(C)C)cc2)CC(=O)N1 (stereo not given),-12.7,
SMILES,HIV RNase H inh-1,others
O=C1c2cccnc2C(=O)N1Cc1ccc(F)cc1,-14.5,
N#Cc1ccc(CN2CCN(C(=O)c3ccccc3)CC2)c(Cl)c1,5.4,
Cc1nc(SCC(=O)c2ccc(F)cc2)n[nH]1,5.9,
O=C(O)C(O)c1ccco1 (stereo not given),57.3*,HIV RNase H inh-2=48.1
Cc1nc2c(c(=O)n1CC1CCCO1)c1nc3ccccc3nc1n2Cc1ccc2c(c1)OCO2 (stereo not given),37.6,
Cc1cccc(C(=O)OCC(=O)Nc2ccc(N3CCCCC3)cc2)c1O,88.5*,HIV RNase H inh-2=53.3*
CCN1C(=O)C(C)S/C1=N\S(=O)(=O)c1ccc(Cl)s1 (stereo not given),-7.9,
Cc1ccc(NC(=O)Cn2nnc(C(=O)Nc3ccc(C)c(C)c3)c2N)cc1,67.4*,HIV RNase H inh-2=58.7*
CC1(C)C=C(c2ccc(O)cc2)CC(C)(C)N1,-2.2,
Cc1cccc(-c2nc(CN3CCCC(C(=O)NC4CCCCCC4)C3)c(C)o2)c1 (stereo not given),6.3,
OCCSc1c(F)c(SCCO)c(SCCO)c(F)c1SCCO,-1.1,
c1ccc(CCc2nn3c(Cc4ccccc4)nnc3s2)cc1,89.8*,HIV RNase H inh-2=20.1
COc1ccc(OCc2nn3c(-c4ccco4)nnc3s2)cc1,-14.9,
Cc1cccc(C)c1NC(=O)CSCC(=O)c1ccc(O)c(O)c1,87.5*,HIV RNase H inh-2=61.5*
C=CCSc1nnc(-c2ccccc2NC(=O)CC)c(=O)[nH]1,-2.9,
CCOC(=O)C1=C(C(C)=O)C(c2cccnc2)C(C#N)=C(N)O1 (stereo not given),2.6,
Cc1ccccc1Cn1c(=O)c2c(nc3n2CCN3Cc2ccco2)n(C)c1=O,-14.0,
CCSc1nc(-c2cccs2)nc2c1c(=O)n(C)c(=O)n2C,13.6,
Clc1ccc(OCc2nn3c(C4CCCCC4)nnc3s2)cc1,-14.0,
Cc1ccc(N2CCN(C(=O)C3CCN(S(=O)(=O)c4cccc5nsnc45)CC3)CC2C)cc1 (stereo not given),12.7,
COc1ccc(C(=O)Nc2ccccc2NC(=O)c2ccco2)cc1OC,-1.7,
Cc1c(OCC(F)(F)F)ccnc1CS(=O)c1nc2ccccc2[nH]1 (stereo not given),73.9*,HIV RNase H inh-2=32.7
O=C(COc1ccccc1)Nc1nc(-c2ccc(S(=O)(=O)N3CCOCC3)cc2)cs1,66.3*,HIV RNase H inh-2=19.6
COc1cc(S(=O)(=O)N2CCN(C)CC2)c(OC)cc1Br,-30.9,
COCCN1C(=O)c2oc3cc(C)c(C)cc3c(=O)c2C1c1ccc(O)cc1 (stereo not given),1.6,
SMILES,HIV RNase H inh-1,others
COc1ccc(Cn2nnnc2C(c2cc3cccc(C)c3[nH]c2=O)N2CCOCC2)cc1 (stereo not given),54.4*,HIV RNase H inh-2=4.3
COc1ccc(Cc2nc(-c3ccc(-n4cccc4)cc3)no2)cc1OC,-52.6,
CCCc1cc(C(=O)Nc2sc(C)c(C)c2C(=O)OCC)no1,86.3*,HIV RNase H inh-2=67.5*
CC(C)n1c(C(=O)OCC(=O)NCc2ccc3c(c2)OCO3)cc2sccc21,-38.5,
Cc1cccc(N2CCN(S(=O)(=O)c3ccc4c(c3)n(C)c(=O)c(=O)n4C)CC2C)c1 (stereo not given),56.8*,HIV RNase H inh-2=?
CC(=O)N(Cc1cc(=O)[nH]c2ccccc12)c1ccccc1,-3.9,
O=S(=O)(c1ccc(S(=O)(=O)N2CCN(C/C=C/c3ccccc3)CC2)cc1)N1CCCC1,59.2*,HIV RNase H inh-2=56.1*
NC(=O)C1CCCN(S(=O)(=O)c2ccc(Br)cc2)C1 (stereo not given),-5.7,
C=CCn1c(SCC(=O)/C(C#N)=C(\C)N)nnc1C1CCCCC1,-5.7,
O=C(CN(CCc1ccccc1)C(=O)CNS(=O)(=O)c1ccc(F)cc1)NCC1CCCO1 (stereo not given),-1.4,
CCOC(=O)c1c(-c2ccccc2)oc2ccc(O)c(CN3CCOCC3)c12,-20.2,
CCOc1ccc2nc(NC(=O)c3ccc(S(=O)(=O)N4CCOCC4)cc3)sc2c1,-3.4,
CN(C)S(=O)(=O)c1ccc(S(=O)(=O)N(Cc2ccccn2)Cc2ccco2)cc1,-10.1,
CCCc1nn(C)c2c1C(c1ccncc1)C(C#N)=C(N)O2 (stereo not given),19.2,
c1csc(-c2nn3c(C4CCCCC4)nnc3s2)c1,-9.6,
Cc1ccc(/C=c2\sc3nc(-c4ccco4)nn3c2=O)o1,29.6,
COC(=O)c1cnn(C(=O)c2cc(OC)ccc2Br)c1N,8.4,
CCCn1c(CNc2ccc(Br)cc2)nc2ccccc21,-7.8,
CCOC(=O)Cc1nc2ccccc2[nH]1,3.5,
CCCCOC(=O)CSc1nc(N)c(C#N)c(-c2ccc(OC)cc2)c1C#N,0.7,
COc1ccc(-c2nnc(SCC(=O)c3cccs3)o2)cc1,-0.1,
Cc1ccc(N(CC(O)COCc2ccco2)S(=O)(=O)c2ccc(C)cc2)cc1 (stereo not given),-2.3,
Cn1c(=O)[nH]c(=O)c2c1nc(N1CCOCC1)n2CC(O)COc1ccccc1 (stereo not given),-1.4,
CCn1c(SCC(=O)NC(=O)Nc2ccc3c(c2)OCCO3)nnc1-c1cccs1,3.9,
Nc1c(C(=O)Nc2ccccc2)sc2nc(-c3ccco3)ccc12,87.2*,HIV RNase H inh-2=4.1
